Screening data: PubChem BioAssay, The Scripps Research Institute Molecular Screening Center
This is a sample that favours compounds with a hit; in the whole collection about 4.2% have one here.
hcDAF12 agonist: H. contortus DAF-12 nuclear receptor activators, primary screen, cell-based, luminescence, HEK293, lit1-tk-luc reporter | HEK293 hcDAF-12 lit1-tk-luc reporter; 0% DMSO, 100% Δ7-dafachronic acid | AID 652067, 2013 | 370,000 tested, 1.4% active | activation, % at 6.8 µM;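 active = activation above the mean of all tested compounds plus 3 SD, cut at about 5.5% in these data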;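 also: 100% = response to 3 µM Δ7-dafachronic acid high control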
hgDAF-12 ag: H. glycines DAF-12 receptor agonists, primary screen, cell-based, luminescence, HEK293, GAL4 fusion, UAS-luciferase. Nuclear hormone receptor DAF-12 (Heterodera glycines), GAL4 fusion. HEK293 GAL4-hgDAF12 UAS-luciferase reporter, agonist luminescence; normalized to butyrate control. activation, % at 6.8 µM. 370,000 tested, 1.8% active. AID 687014, 2013;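 active = activation above a cutoff set at the mean of all screened compounds plus 3 SD, cut at about 10% in these data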;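 also: 0% = DMSO wells and 100% = sodium butyrate wells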
ssDAF-12 act: S. stercoralis DAF-12 nuclear receptor activators, primary screen, cell-based, luminescence, HEK293, GRIP1 co-expression, lit1-tk-luc. HEK293 ssDAF-12/GRIP1 lit1-tk-luc reporter; % of 3 µM dafachronic acid response. activation, % at 6.8 µM. AID 652126, 2013. Nuclear hormone receptor DAF-12 (Strongyloides stercoralis). 370,000 tested, 1% active;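 active = activation above the mean over all tested compounds plus 3 SD, cut at about 0.9% in these data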;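 also: 0% = DMSO-only wells and 100% = 3 µM delta7-dafachronic acid wells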
SMARCA2 act: SMARCA2 (BRM) function activators, primary screen, cell-based, luminescence, high throughput; AID 652017, 2013; activation, % at 9.1 µM; 370,000 tested, 1% active; MG213 cells, MMTV-luciferase reporter, dexamethasone, overnight; in the data active = activation above about 7.8%;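 also: 0% = vehicle wells and 100% = reference activator wells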
DAX1 StAR inh: DAX1 (NR0B1) inhibitors on StAR promoter, primary screen, cell-based, luminescence, SF-1 (NR5A1), full-length DAX-1. 370,000 tested, 1.1% active. AID 652010, 2013. inhibition, % at 6.8 µM. HEK293T StAR-luciferase reporter, SF-1/DAX-1 repression relief;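 active = inhibition above the mean over all tested compounds plus 3 SD, cut at about 3.6% in these data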;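 also: 0% = DAX-1 cells with DMSO and 100% = cells lacking DAX-1 with DMSO; higher inhibition means more luminescence from relief of DAX-1 repression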
LXR ag: LXR agonists, Gal4 luciferase reporter, confirmation, counter-screen for hcDAF-12 agonist project, cell-based, luminescence, HEK293, H. contortus campaign; HEK293 Gal4-LXR tk-luc reporter, 24 h; normalized: DMSO 0%, positive control 100%; activation, % at 6.8 µM; 3,400 tested, under 10 active; shares compounds with hcDAF12 agonist;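 active = mean percent activation of the reporter above a cutoff set as the average over tested compounds plus their standard deviation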
Target sequence (P55055 whole entry, looked up, the tested form may be a part): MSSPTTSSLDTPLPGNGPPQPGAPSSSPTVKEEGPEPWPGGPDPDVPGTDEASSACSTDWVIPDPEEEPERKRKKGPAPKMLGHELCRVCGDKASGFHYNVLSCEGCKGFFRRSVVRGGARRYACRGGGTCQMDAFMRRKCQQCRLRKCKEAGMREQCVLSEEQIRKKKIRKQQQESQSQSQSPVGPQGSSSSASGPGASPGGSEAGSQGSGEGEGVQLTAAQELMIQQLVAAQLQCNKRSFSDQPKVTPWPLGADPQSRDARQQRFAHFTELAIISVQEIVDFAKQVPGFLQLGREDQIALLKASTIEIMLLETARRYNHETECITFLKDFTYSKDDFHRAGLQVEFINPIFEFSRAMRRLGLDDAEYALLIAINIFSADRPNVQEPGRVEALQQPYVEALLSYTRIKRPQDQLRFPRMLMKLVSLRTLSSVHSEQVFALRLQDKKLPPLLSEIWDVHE
hcDAF12 ag: H. contortus DAF-12 receptor agonists, confirmation, cell-based, luminescence, HEK293, lit1-tk-luc, triplicate | HEK293 hcDAF-12 lit1-tk-luc reporter; % of Δ7-dafachronic acid response | activation, % at 6.8 µM | 3,400 tested, 61% active | shares compounds with hcDAF12 agonist;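 active = mean activation across triplicate tests above the threshold derived from the earlier primary screen, cut at about 5.5% in these data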;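 also: 0% = DMSO only wells and 100% = 3 µM Δ7-dafachronic acid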
Active calls of the source: *; . = not tested or not shown.

SMILES	hcDAF12 agonist	hgDAF-12 ag	ssDAF-12 act	SMARCA2 act	DAX1 StAR inh	LXR ag	hcDAF12 ag
COc1ccc(OC)c(NC(=O)/C=C/c2ccccc2[N+](=O)[O-])c1	-1	-1	-1	-2	-1	.	.
COc1ccccc1C(=O)Nc1ccncc1	-4	-2	-2	0	0	.	.
CC(=O)NCCC(=O)N1CCc2c([nH]c3ccccc23)C1c1cccc(Cl)c1 (stereo unspecified)	4	-1	-1	-3	0	.	.
Cc1ccc(NC(=O)CN2C(=O)CCSc3ccccc32)c(C)c1	1	2	-1	-3	-1	.	.
Cc1cc(C)c(S(=O)(=O)N2CCN(C(=O)CC(C)n3nc(C)nc3C)CC2)c(C)c1 (stereo unspecified)	2	0	0	-1	0	.	.
O=C(NC1CCCCN(Cc2ccc(Cl)cc2)C1=O)c1cccc(C(F)(F)F)c1 (stereo unspecified)	0	-2	-2	-3	-1	.	.
CC(C)N(C[C@@H]1CSCCS(=O)(=O)N1)C1CCCCC1	0	-1	-1	-2	0	.	.
CCOC(=O)C1CCCN(C(=O)Cc2c(C(=O)O)[nH]c3ccccc23)C1 (stereo unspecified)	6.8*	0	0	1	0	0	3
CCOC(=O)C1CCCCN1C(=O)CCc1nnc(-c2ccc3c(c2)OCO3)o1 (stereo unspecified)	7.7*	4	-1	2	3	0	1
Clc1ccccc1C1SCC2Nc3ccccc3CN21 (stereo unspecified)	7.1*	5	0	3	1	0	7.1*
CCCCOc1ncnc2c1[nH]c1ccc(OC)cc12	1	8	-1	0	1	.	.
CC(C)(C)NC(=S)N/N=C/c1cc(Br)c(O)c(Br)c1	7.4*	1	1	3	0	0	1
Cc1nn(C(=O)c2cc3sccc3[nH]2)c(C)c1C	8.1*	10*	0	1	2	1	11*
O=C(/C(N=Nc1cccc(C(F)(F)F)c1)=C(/O)c1cccs1)C(F)(F)F	3	5	0	1	0	.	.
CC1CC1C(=O)Nc1nc2ccc(Cl)cc2s1 (stereo unspecified)	7.0*	9	0	-2	0	1	6.2*
Cc1ccc(NC(=O)CSc2ncccn2)cc1F	-1	2	-2	4	-1	.	.
CCOC(=O)c1cc2ccc3ccccc3c2s1	7.2*	11*	1.3*	1	2	1	11*
O=C(COC(=O)c1nc(Cl)ccc1Cl)Nc1ccc(Cl)cc1	1	0	-1	-1	0	.	.
Cc1cc(C)n(-c2nc3ccccc3s2)n1	-1	6	-1	3	0	.	.
O=C(c1ccco1)N1CCN(Cc2ccccc2F)CC1	1	2	-1	2	0	.	.
CCN(CC)c1ccc(/C=N/NC(=O)c2ccccn2)cc1	6.8*	11*	1	6	1	1	7.1*
CCCC#Cc1ccc2c(c1)COc1c3ccccc3nn1-2	11*	17*	2.6*	5	4.1*	2	12*
c1csc(-c2ccc(N3CCOCC3)nn2)c1	6.6*	13*	0	1	3	1	5.8*
Clc1ccc(SCc2cn3cccnc3n2)cc1	0	4	-1	1	2	.	.
Oc1ccc(Br)cc1-c1cc(-c2ccccc2)n[nH]1	8.1*	5	1.6*	1	0	0	5
SMILES	hcDAF12 agonist	hgDAF-12 ag	ssDAF-12 act	SMARCA2 act	DAX1 StAR inh	LXR ag	hcDAF12 ag
Cc1ccc(NC(=O)OC[C@@H]2CSCCS(=O)(=O)N2)cc1	2	2	0	2	2	.	.
Nc1c(Cl)c(Cl)nc(C(=O)N/N=C/c2ccco2)c1Cl	6.9*	3	0	-1	0	0	3
COC(=O)c1ccc(NC(=O)CSc2nc(=O)cc(N)n2-c2ccccc2)cc1	-1	-3	-1	1	-1	.	.
COc1ccc(CCNC(=O)COC(=O)C23CC4CC(CC(C4)C2)C3)cc1	6.8*	5	0	1	-2	0	1
Cc1cc(=O)oc2cc(NC(=O)c3ccccc3OC(F)F)ccc12	7.3*	10	1.6*	2	2	0	9.6*
N/C(=N\OC(=O)c1cccc2ccccc12)c1ccc(Br)cc1	8.9*	-1	2.2*	6	0	0	4
COC(=O)c1cc2c(c3c4ccccc4n(S(=O)(=O)c4ccc(C)cc4)c13)C(=O)N(Cc1ccccc1)C2	0	0	-1	-5	-1	.	.
CCCCN1C(=O)C(CC(=O)NCCCN(C)C)CC(C(=O)N(C)C)=C1C (stereo unspecified)	0	2	0	-4	0	.	.
CCN(C(=S)Nc1cc(S(=O)(=O)N2CCOCC2)ccc1Cl)c1cccc2ccccc12	6.8*	0	1.2*	-1	-1	0	1
COC(=O)c1ccc2nc(NC(=O)COC(=O)CSc3nc(C)cc(C)n3)sc2c1	11*	5	0	3	1	0	5.9*
Cc1ccccc1-c1ccc2c(c1)[C@@H]1C[C@H](N(C)S(=O)(=O)c3ccc(Cl)cc3)[C@H]([C@H](C)O)CN1CC2	1	1	-1	-6	1	.	.
Cc1ccc(-c2nc(NCCN3CCOCC3)c3ccccc3n2)cc1	6.8*	11*	0	5	2	0	6.4*
CSc1nnc2sc3cc(C)ccc3n12	9.6*	7	0	2	-1	0	5
O=C(Nc1ccc2[nH]ccc2c1)c1ccccc1	9.2*	12*	1	3	3	2	9.5*
